Bioassay records as filed in PubChem.
Most compounds without a hit are left out; they make up all but 5.7% or so of the library.
L3MBTL1 inh – qHTS Assay for the Inhibitors of L3MBTL1; Lethal(3)malignant brain tumor-like protein 1 (Homo sapiens), Q9Y468; AlphaScreen L3MBTL1–H3K9me1 peptide binding; Potency, µM (top dose mostly 57.1 µM), for inactives: top-dose activity, negative = inhibition, hits mostly inhibitors; 230,000 compounds, 0.66% hits; AID 485360, 2010; also: potency is read from the fitted curve at half-maximal effect; % is scaled to controls: 0 for no effect and ±100 for the full control effect; nearly all actives have a fitted effect of over 60% in size
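Read-out is AlphaScreen signal from streptavidin donor and nickel chelate acceptor beads (10 ug/mL final each) bridging L3MBTL1 (50 nM) and biotinylated K9-monomethylated H3(1-15) peptide (75 nM), after 30 min compound exposure at room temperature.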
PI5P4Ka inh – qHTS for Inhibitors of phosphatidylinositol 5-phosphate 4-kinase (PI5P4K). AID 652105, 2013. Phosphatidylinositol 5-phosphate 4-kinase type-2 alpha (Homo sapiens), P48426. 330,000 compounds, 1.2% hits. max response, %. PI5P4Kalpha enzyme, ADP-Glo luminescence, 60 min; stronger effect = lower value; active = max response of -50% or lower; inconclusive = between -30% and -50%; inactive = -30% or higher; also: value at the top dose of about 77 µM; % is scaled to controls: 0 for no effect and ±100 for the full control effect
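Reactions run in 0.038 M HEPES pH 7.4, 0.28 mM EGTA, 0.1% CHAPS and 5% DMSO, with PI5P4Kalpha, substrate, compound and 5 microM ATP final, one hour at room temperature. Readout is ADP-Glo luminescence.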
BAZ2B block – qHTS Assay for Inhibitors of BAZ2B; AlphaScreen BAZ2B-H3K14Ac peptide displacement; 360,000 compounds, 4.4% hits; Bromodomain adjacent to zinc finger domain protein 2B (Homo sapiens), Q9UIF8; Potency, µM (highest dose often 114 µM), for inactives: at the top dose activity change, negative = inhibition, hits mostly inhibitors; also: potency is read from the fitted curve at half-maximal effect; % is scaled to controls: 0 for no effect and ±100 for the full control effect; nearly all actives have a fitted effect of over 60% in size
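In this displacement format the biotinylated H3(5-23) peptide acetylated at Lys14 serves as ligand at 50 nM, with BAZ2B at 50 nM in PBS pH 7.4 containing 0.01% Tween-20. Donor and acceptor beads are 10 ug/mL final.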
JMJD2A Tudor inh – qHTS Assay for Inhibitors of JMJD2A-Tudor Domain. Potency, µM (series often up to 114 µM), without a hit: top-dose activity change, negative = inhibition, usual class: inhibitors. Lysine-specific demethylase 4A (Homo sapiens), O75164. 390,000 compounds, 4.4% hits. AID 504339, 2011. AlphaScreen JMJD2A-Tudor / H3K4me3 peptide binding; also: potency is read from the fitted curve at half-maximal effect; % is scaled to controls: 0 for no effect and ±100 for the full control effect; nearly all actives have a fitted effect of over 50% in size
HP1b binding inh – HTS for Inhibitors of HP1-beta Chromodomain Interactions with Methylated Histone Tails | Chromobox protein homolog 1 (Homo sapiens), P83916 | AlphaScreen HP1-beta / biotin-H3K9me3 peptide binding | Potency, µM (titrated, usually from 114 µM), for inactives: at the highest dose activity change, negative = inhibition, hits mostly inhibitors | 390,000 compounds, 0.56% hits; also: potency is read from the fitted curve at half-maximal effect; nearly all actives have a fitted effect of over 70% in size
Target sequence (P83916 whole entry, looked up): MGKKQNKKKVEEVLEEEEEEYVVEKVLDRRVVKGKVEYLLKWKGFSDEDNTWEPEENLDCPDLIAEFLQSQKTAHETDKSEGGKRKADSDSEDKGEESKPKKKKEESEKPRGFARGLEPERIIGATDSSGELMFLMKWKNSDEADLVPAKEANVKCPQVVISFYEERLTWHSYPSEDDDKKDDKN
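HP1-beta protein (50 nM final) preincubated 30 min at room temperature with biotinylated H3(1-18)K9me3 peptide (50 nM) in PBS pH 7.4, 0.01% Tween-20, then compound added for 30 min. AlphaScreen streptavidin donor/nickel chelate acceptor beads (10 ug/mL final), 30 min dark, luminescence read.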
JMJD2E inh – qHTS Assay for Inhibitors of Human Jumonji Domain Containing 2E (JMJD2E); Lysine-specific demethylase 4E (Homo sapiens), B2RXH2; JMJD2E catalytic domain, FDH-coupled NADH fluorescence (FDH is formaldehyde dehydrogenase); AID 2147, 2009; Potency, µM (series often up to 57.1 µM), for the others: at the highest dose activity change, negative = inhibition, actives largely listed as inhibitors; 230,000 compounds, 1.6% hits; active = well fitted inhibition curve with a large enough effect, not every such curve was filed as active; inconclusive = small, poorly fitted or top-dose-only effect, or another doubt; inactive = no such curve, though single readings can be large or run the other way;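 also: potency is read from the fitted curve at half-maximal effect; 0% = wells with enzyme and -100% = buffer wells without enzyme; nearly all actives have a fitted effect of over 50% in size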
Target sequence (B2RXH2 1-337 limits assumed): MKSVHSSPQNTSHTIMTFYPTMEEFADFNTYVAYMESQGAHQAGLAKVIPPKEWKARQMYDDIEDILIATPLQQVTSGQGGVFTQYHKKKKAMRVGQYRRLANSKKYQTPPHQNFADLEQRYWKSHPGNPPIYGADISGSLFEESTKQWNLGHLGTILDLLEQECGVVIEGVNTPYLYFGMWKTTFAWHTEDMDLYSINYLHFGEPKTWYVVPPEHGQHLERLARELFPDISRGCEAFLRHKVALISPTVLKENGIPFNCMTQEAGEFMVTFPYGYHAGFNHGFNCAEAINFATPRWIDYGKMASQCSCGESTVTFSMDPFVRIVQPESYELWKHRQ
* = called active by the depositor. Unless noted, calls follow the shape of the dose curve; as a rule, active = well fitted inhibition curve with a large enough effect; inconclusive = small, poorly fitted or top-dose-only effect; inactive = no such curve, though single readings can be large or run the other way.

`CCOC(=O)N1CCN(C(=O)C2CCN(S(=O)(=O)N3CCCC3)CC2)CC1` gave L3MBTL1 inh -5%, BAZ2B block -7%, JMJD2A Tudor inh -1%, HP1b binding inh 12% and JMJD2E inh 0%.
`Cc1ccc(S(=O)(=O)N2CCN(c3nc(-c4cccs4)nc4nc[nH]c34)CC2)cc1` gave JMJD2A Tudor inh -18% and HP1b binding inh 23%.
For O=C(c1cc(-c2ccc(Cl)cc2)on1)N(Cc1ccc(F)cc1)Cc1ccco1 the results were BAZ2B block 11%, JMJD2A Tudor inh 4% and HP1b binding inh 64%.
Screening O=C1NC(=S)NC1=Cc1ccco1 returned PI5P4Ka inh -93*, JMJD2A Tudor inh 22µM* and HP1b binding inh 35µM*.
Screening CCOC(=O)CC(NCc1ccc(OC)c(OCC)c1)c1ccc(C)cc1 (configuration not stated) returned L3MBTL1 inh 4%, PI5P4Ka inh -26, BAZ2B block -15%, JMJD2A Tudor inh 56µM*, HP1b binding inh 4% and JMJD2E inh -4%.
CCCCn1c(-c2c(Cl)c(C)nn2C)n[nH]c1=S was read as PI5P4Ka inh -5, BAZ2B block -22%, JMJD2A Tudor inh 13µM*, HP1b binding inh -15% and JMJD2E inh -17%.
For Cc1cccc(NC(=S)N/N=C2\CC(C)(C)Oc3ccc(O)cc32)c1 the results were L3MBTL1 inh -6%, PI5P4Ka inh 7, BAZ2B block -12%, JMJD2A Tudor inh inconclusive, HP1b binding inh -2% and JMJD2E inh inconclusive.
`CC(Sc1nnc(-c2ccco2)n1C)C(=O)Nc1nccs1` (configuration not stated) gave L3MBTL1 inh 3%, PI5P4Ka inh 1, BAZ2B block -33%, JMJD2A Tudor inh 32µM* and HP1b binding inh 21%.
COc1ccc(-c2cc3nc(C)c(CCC(=O)N4CCN(c5ccccn5)CC4)c(C)n3n2)c(OC)c1 was read as PI5P4Ka inh 5, BAZ2B block 3%, JMJD2A Tudor inh -7%, HP1b binding inh 18% and JMJD2E inh 13µM*.
For O=C(NCc1cccnc1)C(=O)NCC1OCCCN1S(=O)(=O)c1ccccc1 (configuration not stated) the results were L3MBTL1 inh -14%, PI5P4Ka inh 6, BAZ2B block 8%, JMJD2A Tudor inh -8%, HP1b binding inh 30% and JMJD2E inh 5%.
`COc1ccc(NC2SC(=O)N(CC(=O)O)C2=O)cc1` (configuration not stated) gave L3MBTL1 inh 4%, PI5P4Ka inh -15, BAZ2B block -28%, JMJD2A Tudor inh 79µM*, HP1b binding inh 8% and JMJD2E inh -11%.
COc1ccc(N2CCN(C(=O)c3[nH]c4ccc(OC)cc4c3C)CC2)cc1 was read as PI5P4Ka inh -14, BAZ2B block inconclusive, JMJD2A Tudor inh 28µM* and HP1b binding inh inconclusive.
Screening O=CC(O)C1OC(=O)C(O)C1O (configuration not stated) returned PI5P4Ka inh inconclusive, JMJD2A Tudor inh 22µM* and HP1b binding inh inconclusive.
Screening CCOc1ccc(NC(=O)CN(C)C(=O)c2cc(-c3ccco3)nc3ccccc23)cc1OCC returned PI5P4Ka inh 1, JMJD2A Tudor inh -3% and HP1b binding inh 10%.
For Cc1ccc2nc(-c3ccc(C)o3)c(Nc3ccc(F)cc3)n2c1 the results were JMJD2A Tudor inh -10% and HP1b binding inh 41%.
`CCN(CC)c1ccc(/C=N/Nc2cccc(C)c2)c(O)c1` gave L3MBTL1 inh -28%, PI5P4Ka inh -2, BAZ2B block 50µM*, JMJD2A Tudor inh 40µM*, HP1b binding inh 18µM* and JMJD2E inh inconclusive.
Cc1cccc(Cn2ncc3c4sc(C)cc4n(C)c3c2=O)c1 was read as JMJD2A Tudor inh 11%.
Screening O=C(NNc1c2ccccc2nc2ccccc12)c1ccc(O)cc1O returned L3MBTL1 inh inconclusive, PI5P4Ka inh inconclusive, BAZ2B block 20µM*, JMJD2A Tudor inh 40µM*, HP1b binding inh inconclusive and JMJD2E inh inconclusive.
Screening COc1ccc(CNCc2ccccc2C(F)(F)F)cc1 returned L3MBTL1 inh 10%, PI5P4Ka inh -8, BAZ2B block 79µM*, JMJD2A Tudor inh 28µM* and HP1b binding inh inconclusive.
`CCn1c(O)c(N=N)c2ccccc21` gave L3MBTL1 inh -7%, PI5P4Ka inh 8, BAZ2B block -22%, JMJD2A Tudor inh -5%, HP1b binding inh 12% and JMJD2E inh -7%.
O=C(O)CCNc1ccc2c(c1)OCCO2 was read as L3MBTL1 inh 12%, PI5P4Ka inh 1, BAZ2B block -9%, JMJD2A Tudor inh 45µM*, HP1b binding inh 1% and JMJD2E inh 4%.
For S=c1[nH]nc(-c2ccncc2)n1CC1CCCO1 (configuration not stated) the results were L3MBTL1 inh -5%, PI5P4Ka inh 3, BAZ2B block -8%, JMJD2A Tudor inh 45µM*, HP1b binding inh -10% and JMJD2E inh 5%.
For COC(=O)CN1C(=O)[C@H]2[C@@H](c3ccc(C)o3)N3C(=O)CN(Cc4ccc(-c5ccccc5)cc4)C(=O)[C@@]3(C)[C@H]2C1=O the results were L3MBTL1 inh 8%, PI5P4Ka inh -62*, BAZ2B block -18%, JMJD2A Tudor inh -20% and HP1b binding inh 34%.
O=C1NC(=S)S/C1=C\c1coc2ccccc2c1=O was read as L3MBTL1 inh 2%, PI5P4Ka inh -73*, BAZ2B block inconclusive, JMJD2A Tudor inh inconclusive, HP1b binding inh 33% and JMJD2E inh -20%.
`O=C1OC(c2ccccc2)/C(=C(/O)c2ccc(Cl)cc2)C1=O` (configuration not stated) gave PI5P4Ka inh 2, BAZ2B block inconclusive, JMJD2A Tudor inh 25µM*, HP1b binding inh -6% and JMJD2E inh 3%.
For Cc1ccc(S(=O)(=O)NCC(Nc2cccc(Cl)c2)c2ccccc2)cc1 (configuration not stated) the results were BAZ2B block -18%, JMJD2A Tudor inh -7% and HP1b binding inh 41%.
CC(=O)Nc1ccc(S(=O)(=O)NNC(=O)c2cccc([N+](=O)[O-])c2)cc1 was read as L3MBTL1 inh 4%, PI5P4Ka inh 0, BAZ2B block -5%, JMJD2A Tudor inh -13% and HP1b binding inh 16%.
